# Measured values as given in PubChem BioAssay.
# Active and inactive are the calls of the source.
# How the values were obtained:
# [1] = test system: PRMT1 (protein arginine N-methyltransferase 1); test: PRMT1 binders on small-molecule microarrays, primary screen, biochemical, small-molecule microarray, 635 nm fluorescence (AID 1088); details: small-molecule microarray binding, higher = more signal;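 further: binding of Prmt1 protein to compounds spotted on small-molecule microarray slides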
# [2] = yeast growth modulation, basal conditions, primary screen, YJM789 clinical isolate, OD600, 24 h (AID 1089);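 further: growth of clinical yeast isolate S. cerevisiae YJM 789 seeded 1000 cells per well; test concentration not given here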; details: S. cerevisiae YJM789 growth, higher = more signal, called active from +8 up or from −8 down
# [3] = fission yeast growth modulation, primary screen, strain 972, OD600, 24 h, no modulator (AID 1090);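 further: basal condition with compound alone and no growth modifier present; test concentration not given here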; details: S. pombe 972 growth, higher = more signal, called active from +8 up or from −8 down
# [4] = S. cerevisiae growth modulation with rapamycin, primary screen, strain BY4716, OD600, 96 h (AID 1091); details: higher = more signal, called active from +8 up or from −8 down; further: test concentration not given here
# [5] = molecular target: Torsin-1A-interacting protein 2 (Homo sapiens) (UniProt Q8NFQ8); test: LULL1 binders on small-molecule microarray, primary screen, cell lysate, human LULL1 lysate, 635/667 nm fluorescence (AID 1092); details: hLULL1 lysate binding, 635 nm fluorescence, higher = more signal;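 further: probe is lysate of COS7 cells overexpressing human LULL1; score merges per-feature 667 nm fluorescence with signal-to-noise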
# Torsin-1A-interacting protein 2 (Homo sapiens), sequence (Q8NFQ8 whole entry, looked up): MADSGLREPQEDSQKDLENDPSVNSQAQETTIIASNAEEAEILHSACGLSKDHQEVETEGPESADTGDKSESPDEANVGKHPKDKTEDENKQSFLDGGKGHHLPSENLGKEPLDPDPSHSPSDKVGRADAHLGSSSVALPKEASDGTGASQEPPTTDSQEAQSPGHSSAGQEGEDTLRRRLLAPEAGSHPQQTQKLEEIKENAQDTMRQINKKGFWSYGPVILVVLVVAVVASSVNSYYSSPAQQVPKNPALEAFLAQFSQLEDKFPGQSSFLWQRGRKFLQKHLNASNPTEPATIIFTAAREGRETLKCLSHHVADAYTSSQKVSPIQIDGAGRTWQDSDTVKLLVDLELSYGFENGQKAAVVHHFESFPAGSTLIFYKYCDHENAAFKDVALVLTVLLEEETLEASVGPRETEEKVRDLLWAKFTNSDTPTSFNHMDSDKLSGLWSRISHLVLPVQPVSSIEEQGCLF
# [6] = E. coli growth modulation, two-sided OD650, primary screen, E. coli filamentation project, strain DRC41, 24 h (AID 1093); details: OD650, 24 h, higher = more signal, called active from +8 up or from −8 down;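 further: MC1000 strain lacking acrAB efflux and sulA so SOS filamentation is blocked; test concentration not given here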
# [7] = small-molecule microarray binders of probe aLefty2, primary screen, biochemical, biotinylated probe, 635/667 nm fluorescence (AID 1094); details: higher = more signal;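 further: score merges spot fluorescence near 667 nm with spot signal-to-noise ratio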
# [8] = test system: Noggin (protein binding on small-molecule microarray); test: Noggin binders on small-molecule microarray, primary screen, biochemical, 635/667 nm fluorescence (AID 1095); details: 635 nm fluorescence, higher = more signal;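 further: score merges 667 nm feature fluorescence with signal to noise over triplicate slides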
# [9] = molecular target: Neurogenic locus notch homolog protein 3 (Homo sapiens) (UniProt Q9UM47); test: NOTCH3 binders on small-molecule microarray, primary screen, biochemical, 635/667 nm fluorescence (AID 1096); details: NOTCH3 binding, 635 nm fluorescence, higher = more signal
# Neurogenic locus notch homolog protein 3 (Homo sapiens), sequence (Q9UM47 whole entry, looked up): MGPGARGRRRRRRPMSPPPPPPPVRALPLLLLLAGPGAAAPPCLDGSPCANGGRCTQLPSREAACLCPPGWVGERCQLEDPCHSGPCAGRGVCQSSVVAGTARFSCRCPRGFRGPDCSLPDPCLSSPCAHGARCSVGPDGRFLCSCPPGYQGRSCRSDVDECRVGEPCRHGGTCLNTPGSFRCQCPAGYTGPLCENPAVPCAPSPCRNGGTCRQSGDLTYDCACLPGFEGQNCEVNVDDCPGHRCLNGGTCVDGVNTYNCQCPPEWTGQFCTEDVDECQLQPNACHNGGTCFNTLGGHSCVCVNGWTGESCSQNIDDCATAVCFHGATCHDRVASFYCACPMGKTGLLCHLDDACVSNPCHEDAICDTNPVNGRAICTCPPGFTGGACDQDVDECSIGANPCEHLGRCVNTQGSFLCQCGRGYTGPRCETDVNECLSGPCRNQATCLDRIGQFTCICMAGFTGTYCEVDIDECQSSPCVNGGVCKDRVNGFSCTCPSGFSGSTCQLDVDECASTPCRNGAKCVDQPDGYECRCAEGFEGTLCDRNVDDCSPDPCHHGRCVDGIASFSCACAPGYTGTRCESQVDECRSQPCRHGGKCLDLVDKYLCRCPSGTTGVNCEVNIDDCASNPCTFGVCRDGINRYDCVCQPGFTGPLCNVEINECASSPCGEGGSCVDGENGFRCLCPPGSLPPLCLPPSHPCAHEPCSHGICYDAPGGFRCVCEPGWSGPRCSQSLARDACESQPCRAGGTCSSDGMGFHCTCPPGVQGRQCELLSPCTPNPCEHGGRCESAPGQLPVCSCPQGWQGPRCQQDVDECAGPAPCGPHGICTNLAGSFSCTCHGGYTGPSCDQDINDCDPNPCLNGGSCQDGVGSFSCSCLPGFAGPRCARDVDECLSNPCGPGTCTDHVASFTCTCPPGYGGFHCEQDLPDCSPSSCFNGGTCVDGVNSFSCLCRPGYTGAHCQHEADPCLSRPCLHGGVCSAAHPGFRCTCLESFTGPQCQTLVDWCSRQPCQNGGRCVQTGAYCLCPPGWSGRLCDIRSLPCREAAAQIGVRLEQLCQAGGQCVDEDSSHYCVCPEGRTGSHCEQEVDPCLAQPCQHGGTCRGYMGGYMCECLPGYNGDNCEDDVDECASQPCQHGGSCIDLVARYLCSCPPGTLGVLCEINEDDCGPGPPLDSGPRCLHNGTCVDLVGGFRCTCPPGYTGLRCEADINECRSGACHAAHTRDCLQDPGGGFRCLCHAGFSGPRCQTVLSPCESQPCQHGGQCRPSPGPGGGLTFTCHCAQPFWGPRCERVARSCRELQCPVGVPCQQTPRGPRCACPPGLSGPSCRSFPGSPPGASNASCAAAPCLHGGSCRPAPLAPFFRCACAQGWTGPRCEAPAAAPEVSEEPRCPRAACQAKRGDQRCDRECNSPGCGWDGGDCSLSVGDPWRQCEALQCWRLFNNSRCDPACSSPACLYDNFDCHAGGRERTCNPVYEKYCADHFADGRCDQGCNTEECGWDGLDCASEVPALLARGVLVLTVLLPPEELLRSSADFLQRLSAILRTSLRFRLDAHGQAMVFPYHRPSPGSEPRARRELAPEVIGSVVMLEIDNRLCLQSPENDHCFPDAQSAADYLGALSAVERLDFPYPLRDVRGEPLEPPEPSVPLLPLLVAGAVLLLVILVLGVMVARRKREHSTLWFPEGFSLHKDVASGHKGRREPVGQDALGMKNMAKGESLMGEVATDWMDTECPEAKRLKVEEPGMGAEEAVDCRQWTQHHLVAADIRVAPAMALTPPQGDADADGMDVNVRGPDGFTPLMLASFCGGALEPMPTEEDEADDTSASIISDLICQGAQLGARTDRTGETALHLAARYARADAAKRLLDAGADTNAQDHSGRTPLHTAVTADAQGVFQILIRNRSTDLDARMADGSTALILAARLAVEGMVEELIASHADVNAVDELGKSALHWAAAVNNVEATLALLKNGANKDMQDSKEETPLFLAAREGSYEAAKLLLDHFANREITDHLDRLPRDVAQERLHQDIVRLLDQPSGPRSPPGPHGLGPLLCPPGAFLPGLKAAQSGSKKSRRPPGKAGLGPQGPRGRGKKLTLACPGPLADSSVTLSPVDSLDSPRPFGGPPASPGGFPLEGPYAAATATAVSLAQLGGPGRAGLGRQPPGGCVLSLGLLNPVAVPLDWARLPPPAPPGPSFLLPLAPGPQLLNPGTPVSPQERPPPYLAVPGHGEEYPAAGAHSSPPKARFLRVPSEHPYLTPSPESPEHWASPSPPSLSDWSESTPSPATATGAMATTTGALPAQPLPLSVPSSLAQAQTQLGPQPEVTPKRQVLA
# [10] = small-molecule microarray binders of probe aEGFR, primary screen, biochemical, biotinylated probe, 635/667 nm fluorescence (AID 1097); details: higher = more signal;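 further: probe is a biotinylated anti-EGFR antibody binding compounds printed on slides; score combines fluorescence near 667 nm and signal to noise of each spot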
# [11] = test system: Plasmodium falciparum Sir2 (PF13_0152, Sir2A); test: pfSir2 binders on small-molecule microarrays, primary screen, biochemical, small-molecule microarray, 635 nm fluorescence (AID 1098); details: small-molecule microarray binding, fluorescence 635 nm; higher = more signal;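 further: score merges spot fluorescence intensity with its signal-to-noise ratio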
# [12] = small-molecule microarray binders of probe aDKK1, primary screen, biochemical, biotinylated probe, 635/667 nm fluorescence (AID 1099); details: higher = more signal;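 further: score merges 667nm spot fluorescence with signal to noise across triplicate slides; reference of the scale not given here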
# [13] = small-molecule microarray binders of probe aCHRDL2, primary screen, biochemical, biotinylated probe, 635/667 nm fluorescence (AID 1100); details: higher = more signal
# [14] = splicing luciferase reporter signal modulators, primary screen, spliceosome inhibition project, cell-based, HEK293, splice +/- reporter (AID 1101); details: luminescence, 24 h, higher = more signal, called active from +8 up or from −8 down;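 further: HEK293 cells carrying a splicing-competent luciferase reporter gene; test concentration not given here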
# [15] = molecular target: Fibroblast growth factor 10 (Homo sapiens) (UniProt O15520); test: FGF10 binders on small-molecule microarrays, primary screen, biochemical, small-molecule microarray, 635 nm fluorescence (AID 1102); details: FGF10 binding, fluorescence 635 nm, higher = more signal
# Fibroblast growth factor 10 (Homo sapiens), sequence (O15520 whole entry, looked up): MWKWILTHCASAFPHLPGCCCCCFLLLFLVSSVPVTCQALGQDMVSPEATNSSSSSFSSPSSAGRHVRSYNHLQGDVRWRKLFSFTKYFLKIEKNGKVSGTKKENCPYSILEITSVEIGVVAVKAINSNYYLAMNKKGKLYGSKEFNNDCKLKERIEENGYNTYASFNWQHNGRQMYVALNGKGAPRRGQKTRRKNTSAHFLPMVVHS
# [16] = test system: glycogen synthase kinase-3 (GSK3A per assay name; protocol says GSK3B); test: GSK3 binders on small-molecule microarrays, primary screen, biochemical, small-molecule microarray, 635 nm fluorescence, GSK3A (AID 1103); details: small-molecule microarray binding, fluorescence 635 nm; higher = more signal; further: the record names both GSK3A and GSK3B
# [17] = molecular target: Epidermal growth factor receptor (Homo sapiens) (UniProt P00533); test: EGFR binders on small-molecule microarrays, primary screen, biochemical, small-molecule microarray, 635 nm fluorescence (AID 1104); details: EGFR binding, higher = more signal;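 further: score merges 667 nm emission intensity with spot signal to noise over triplicate slides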
# Epidermal growth factor receptor (Homo sapiens), sequence (P00533 whole entry, looked up): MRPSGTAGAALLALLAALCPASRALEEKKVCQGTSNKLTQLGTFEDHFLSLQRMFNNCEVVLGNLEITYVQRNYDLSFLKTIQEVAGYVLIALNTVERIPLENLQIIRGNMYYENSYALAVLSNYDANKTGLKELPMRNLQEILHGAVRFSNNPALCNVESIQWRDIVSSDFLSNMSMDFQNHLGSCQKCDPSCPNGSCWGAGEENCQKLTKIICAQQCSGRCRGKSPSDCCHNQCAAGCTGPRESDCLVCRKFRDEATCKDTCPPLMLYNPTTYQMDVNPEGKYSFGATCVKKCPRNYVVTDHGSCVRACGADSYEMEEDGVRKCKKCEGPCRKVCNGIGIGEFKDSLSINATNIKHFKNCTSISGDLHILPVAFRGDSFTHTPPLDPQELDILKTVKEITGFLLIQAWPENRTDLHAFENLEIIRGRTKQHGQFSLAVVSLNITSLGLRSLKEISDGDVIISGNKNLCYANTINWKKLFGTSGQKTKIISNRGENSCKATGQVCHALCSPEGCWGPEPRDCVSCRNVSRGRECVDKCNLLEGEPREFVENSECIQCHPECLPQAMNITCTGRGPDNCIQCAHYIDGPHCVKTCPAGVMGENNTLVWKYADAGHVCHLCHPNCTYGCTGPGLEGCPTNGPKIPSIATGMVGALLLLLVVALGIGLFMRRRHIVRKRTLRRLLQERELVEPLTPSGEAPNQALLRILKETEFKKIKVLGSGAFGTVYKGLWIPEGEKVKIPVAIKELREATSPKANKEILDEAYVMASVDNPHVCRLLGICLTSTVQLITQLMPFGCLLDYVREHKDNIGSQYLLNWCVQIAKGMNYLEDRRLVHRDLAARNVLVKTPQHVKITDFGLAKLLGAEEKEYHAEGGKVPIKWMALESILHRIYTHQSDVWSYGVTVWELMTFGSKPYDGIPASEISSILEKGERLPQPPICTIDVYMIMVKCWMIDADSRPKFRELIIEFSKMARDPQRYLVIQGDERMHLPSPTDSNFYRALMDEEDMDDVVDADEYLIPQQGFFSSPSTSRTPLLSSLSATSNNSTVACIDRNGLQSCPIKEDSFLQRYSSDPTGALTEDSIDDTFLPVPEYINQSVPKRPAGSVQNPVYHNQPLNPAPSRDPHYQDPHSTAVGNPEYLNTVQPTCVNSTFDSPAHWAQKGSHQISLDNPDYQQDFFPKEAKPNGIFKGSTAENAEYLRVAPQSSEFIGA
# [18] = molecular target: Follistatin-related protein 3 (Homo sapiens) (UniProt O95633); test: FSTL3 binders on small-molecule microarrays, primary screen, biochemical, small-molecule microarray, 635 nm fluorescence (AID 1105); details: FSTL3 binding, higher = more signal;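 further: score merges emission near 667 nm and signal to noise per printed spot across three slides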
# Follistatin-related protein 3 (Homo sapiens), sequence (O95633 whole entry, looked up): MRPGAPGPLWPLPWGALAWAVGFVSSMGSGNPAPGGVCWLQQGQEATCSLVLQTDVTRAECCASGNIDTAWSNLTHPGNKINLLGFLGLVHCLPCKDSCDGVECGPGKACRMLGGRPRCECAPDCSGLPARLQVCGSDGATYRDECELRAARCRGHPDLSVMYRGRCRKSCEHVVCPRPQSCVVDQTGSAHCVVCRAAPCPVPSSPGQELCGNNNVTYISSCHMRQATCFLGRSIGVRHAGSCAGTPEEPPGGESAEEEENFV
# [19] = molecular target: Dickkopf-related protein 1 (Homo sapiens) (UniProt O94907); test: DKK1 binders on small-molecule microarrays, primary screen, biochemical, small-molecule microarray, 635 nm fluorescence scan (AID 1106); details: DKK1 binding, higher = more signal;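 further: score merges emission near 667 nm with signal to noise over three replicate slides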
# Dickkopf-related protein 1 (Homo sapiens), sequence (O94907 whole entry, looked up): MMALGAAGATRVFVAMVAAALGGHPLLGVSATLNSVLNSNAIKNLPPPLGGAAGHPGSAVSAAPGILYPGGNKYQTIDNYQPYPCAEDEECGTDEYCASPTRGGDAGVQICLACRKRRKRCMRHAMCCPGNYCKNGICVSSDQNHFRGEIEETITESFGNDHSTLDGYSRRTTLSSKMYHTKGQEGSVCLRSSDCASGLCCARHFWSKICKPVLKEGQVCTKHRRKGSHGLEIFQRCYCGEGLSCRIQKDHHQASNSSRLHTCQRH
# [20] = test system: Inhibin beta A chain (activin A); test: INHBA (activin A) binders on microarrays, primary screen, biochemical, small-molecule microarray, 635 nm fluorescence scan (AID 1107); details: small-molecule microarray binding, higher = more signal;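 further: mouse activin A protein probed at 4.33 µg/mL on printed slides; score merges bound-protein fluorescence near 667 nm with spot signal-to-noise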
SMILES,composite z-score [1],z-score [2],z-score [3],z-score [4],composite z-score [5],z-score [6],composite z-score [7],composite z-score [8],composite z-score [9],composite z-score [10],composite z-score [11],composite z-score [12],composite z-score [13],z-score [14],composite z-score [15],composite z-score [16],composite z-score [17],composite z-score [18],composite z-score [19],composite z-score [20]
Cc1ccc(C(C)CC(O)C2C=CC3C(=O)NC(=O)C3N2Nc2ccccn2)o1 (stereo not given),1.09,0.633 (inactive),0.0293 (inactive),0.124 (inactive),1.94,0.504 (inactive),-0.0225,0.312,-0.233,-0.0302,1.22,0.182,-0.0866,0.802 (inactive),0.228,0.309,0.401,0.506,0.906,1.25
COc1ccc(C(O)C2C=CC3C(=O)N(c4ccccc4)C(=O)C3N2Nc2ccccc2)c2ccccc12 (stereo not given),0.802,-1.41 (inactive),1.81 (inactive),-0.0303 (inactive),2.23,-0.807 (inactive),0.189,-0.659,0.459,-0.0949,1,0.927,0.947,0.66 (inactive),-0.0394,0.0564,-0.413,0.165,-0.611,1.19
O=S(=O)(NCCCO)c1ccc(Br)cc1,0.607,-1.72 (inactive),-1.57 (inactive),-0.531 (inactive),1.18,0.707 (inactive),-0.18,0.355,-0.271,-0.0363,0.373,0.101,0.248,-1.03 (inactive),0.568,0.309,0.598,0.175,-0.0155,0.363
O=C1O[C@H](c2ccccc2)[C@H](c2ccccc2)N2[C@H]1[C@@H](C(=O)NC[C@H](O)c1ccccc1)[C@]1(C(=O)Nc3ccc(C#CC4(O)CCCCCC4)cc31)[C@H]2c1ccccc1OCCO,1.54,2.05 (inactive),1.27 (inactive),5.14 (inactive),2.84,0.0483 (inactive),-0.119,1.08,0.644,-0.182,1.51,-0.26,-0.313,-1.11 (inactive),1.17,1.16,-0.028,0.948,0.178,0.048
COc1ccc([Si](C)(C)[C@H]2[C@H](CC(=O)N3Cc4ccccc4C[C@H]3CO)O[C@@]3(C(=O)N(Cc4cccc(I)c4)c4ccccc43)[C@@H]2C)cc1,1.55,-0.413 (inactive),0.603 (inactive),2.75 (inactive),-0.48,1.2 (inactive),-0.119,2.05,0.863,-0.0758,0.391,-0.29,-0.162,-1.73 (inactive),1.15,0.346,1.4,1.36,1.57,1.76
COc1ccc([Si](C)(C)[C@@H]2[C@@H](CC(=O)N3Cc4ccccc4C[C@H]3CO)O[C@]3(C(=O)N(Cc4cccc(N5C(=O)COc6ccccc65)c4)c4ccccc43)[C@H]2C)cc1,1.49,-1.38 (inactive),0.553 (inactive),3.67 (inactive),1.25,2.33 (inactive),-0.15,0.812,1.14,-0.0981,0.321,0.542,-0.602,-1.82 (inactive),0.904,0.901,0.925,1.13,1.01,0.729
CC[C@@H]1C=C(C(=O)O)[C@H](c2ccc(C(C)C)cc2)N1S(=O)(=O)c1ccc(C)cc1,1.53,-0.921 (inactive),0.242 (inactive),-1.07 (inactive),3.03,-0.29 (inactive),0.678,-0.0177,1.03,0.516,1.25,1.1,0.86,-0.0593 (inactive),1.08,1.15,0.001,1.18,-0.172,0.769
COC(=O)[C@@]1(Cc2ccccc2)[C@H]2c3cc(C(=O)N(C)C)n(Cc4ccccc4)c3C[C@H]2CN1C(=O)c1ccccc1,-0.361,0.84 (inactive),1.74 (inactive),1.51 (inactive),2.59,-0.813 (inactive),0.434,0.018,0.85,0.291,1.05,0.855,0.816,-1.03 (inactive),0.69,-0.0617,-0.262,0.383,-0.61,0.735
O=C(NCC(F)(F)F)[C@@H]1c2ccccc2C(=O)N(Cc2ccccc2)[C@H]1c1ccc(CO)cc1,1.04,-0.526 (inactive),0.0532 (inactive),0.13 (inactive),2.35,0.544 (inactive),-0.0192,-1.34,-0.612,-0.194,1.68,0.443,1.05,0.999 (inactive),-0.308,-0.409,-1.31,-1.12,-1.46,-0.296
COc1cc(CO)cc(I)c1O[C@H]1C=C(C(=O)NCCO)C[C@@H](N(CCc2cccc(F)c2)C(=O)CCC2CCCC2)[C@@H]1O,1.55,0.645 (inactive),-6.99 (inactive),-1.02 (inactive),1.7,0.0555 (inactive),-0.0632,1.91,0.922,-0.0302,1.1,0.0556,0.252,-1.37 (inactive),1.54,1.01,-0.261,0.716,0.897,0.733
